Screening results from PubChem.
GSTO1 inh: blocks human GSTO1 in RBBP9 counter-screen. P78417. inhibition, % at 5.96 µM. hit rate 1.1% among 300,000. recombinant GSTO1, activity-based probe fluorescence polarization;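 active means inhibition above the campaign mean inhibition plus 3 SD, cut at about 35% in these data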
PME-1 inh: blocks human protein phosphatase methylesterase 1 | Q9Y570 | recombinant PME-1, FP-Rh probe fluorescence polarization | inhibition, % at 5.9 µM | hit rate 0.53% among 320,000 | AID 2130;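 active means inhibition above the campaign mean of all compounds plus 3 SD, cut at about 26% in these data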;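 further: competitive labeling of PME-1 active site by serine hydrolase directed probe; inhibitors block probe labeling so polarization falls and inhibition rises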
Target sequence (Q9Y570 whole entry, looked up): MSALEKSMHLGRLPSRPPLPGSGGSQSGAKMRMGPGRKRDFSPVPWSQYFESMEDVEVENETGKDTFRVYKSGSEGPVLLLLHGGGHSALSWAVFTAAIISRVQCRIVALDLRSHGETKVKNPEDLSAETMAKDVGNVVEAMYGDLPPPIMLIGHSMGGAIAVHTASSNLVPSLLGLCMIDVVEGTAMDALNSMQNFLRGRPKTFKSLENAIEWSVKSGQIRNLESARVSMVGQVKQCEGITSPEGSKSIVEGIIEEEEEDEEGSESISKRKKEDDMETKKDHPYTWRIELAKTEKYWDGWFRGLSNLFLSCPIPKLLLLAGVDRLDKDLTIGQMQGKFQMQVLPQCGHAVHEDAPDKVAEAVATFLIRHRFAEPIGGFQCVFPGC
LYPLA2 inh: counter-screen for PME1 inhibitors: inhibitors of human LYPLA2; O95372; recombinant LYPLA2, FP-Rh probe fluorescence polarization; inhibition, % at 5.9 µM; hit rate 0.38% among 320,000; AID 2177;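 active means inhibition above the screen-wide mean plus 3 SD, limit set per campaign, cut at about 26% in these data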
PAD4 FP inh: PAD4 (human) enzyme inhibition. Q9UM07. recombinant PAD4, RCA probe fluorescence polarization. inhibition, % at 6.36 µM. hit rate 0.41% among 330,000;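 active means percent inhibition above a cutoff equal to the mean of all tested compounds plus 3 SD, cut at about 15% in these data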
Fam108B inh: Fam108B inhibition, counter-screen for RBBP9 inhibitors. recombinant Fam108B, FP-Rh probe fluorescence polarization. inhibition, % at 9.51 µM. hit rate 0.33% among 300,000. AID 1947;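 active means inhibition above the screen mean inhibition plus 3 SD, computed separately per campaign, cut at about 18% in these data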;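 further: inhibitors lower polarization as less probe binds the enzyme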
LYPLA1 inh: LYPLA1 (human) inhibition in PME1 counter-screen | inhibition, % at 5.9 µM | recombinant LYPLA1, FP-Rh probe fluorescence polarization | hit rate 0.16% among 320,000;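 active means inhibition above the mean of all tested compounds plus 3 SD, set per campaign, cut at about 14% in these data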;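 further: inhibitors block serine hydrolase probe labeling of LYPLA1 so polarization falls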
PAD4 confirm: PAD4 (human) inhibition, confirmed; shares compounds with PAD4 FP inh; recombinant PAD4, RCA probe fluorescence polarization; inhibition, % at 6.36 µM; hit rate 28% among 1,200; AID 488796;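 active means mean inhibition across replicates above the hit cutoff set by the earlier primary screen, cut at about 15% in these data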;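 further: inhibitors block active-site labeling by the probe so polarization falls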
Numbers stand for hits; . = inactive; / = not tested or not shown. Compounds with a hit are over-represented: about 1.8% of the library has one in this group of screens.

SMILES	GSTO1 inh	PME-1 inh	LYPLA2 inh	PAD4 FP inh	Fam108B inh	LYPLA1 inh	PAD4 confirm
CN(C)c1ccc2c(c1)N=C(c1ccco1)OP2(=S)N1CCOCC1 (stereo not drawn)	.	.	.	.	.	.	/
CCCCCCn1c(=O)c(C(=O)Nc2cccc(C)n2)c(O)c2ccccc21	.	.	.	.	.	.	/
CCN(CC)c1ccc(N=Cc2c(O)n(Cc3ccco3)c(=O)[nH]c2=O)cc1	.	.	.	16	.	.	.
COC(=O)C1=C(c2cccc(OC)c2OC)C[C@@H]2CC[C@H]1N2C(=O)NCc1ccc(F)cc1	.	.	.	28	.	.	.
CCC(C)n1c(O)c(C=Nc2cccc(C(F)(F)F)c2)c(=O)[nH]c1=S (stereo not drawn)	.	.	.	22	.	.	.
CCS(=O)(=O)NCc1nnc2n1-c1ccc(Cl)cc1C(c1ccccc1)=NC2	.	.	.	.	.	.	/
COCCNC(=O)c1c(NC(=O)c2ccc(Br)o2)n(Cc2ccccc2)c2nc3ccccc3nc12	77	.	.	54	.	.	.
COC(=O)C1=C(c2ccc(-c3ccccc3)c(F)c2)C[C@@H]2CC[C@H]1N2C(=O)NC1Cc2ccccc2C1	/	.	.	.	/	.	/
Cc1ccc(N2C(=O)NC(=O)C(CCc3ccccn3)(Cc3ccc(F)cc3)C2=O)cc1 (stereo not drawn)	.	.	.	.	.	.	/
O=c1c2ccccc2nc(-c2ccccc2)n1-c1ccccc1	.	.	.	.	.	.	/
C#C[C@]1(O)CC[C@H]2[C@@H]3CCC4=Cc5nc6nc7ccccc7n6cc5C[C@]4(C)[C@H]3CC[C@@]21C	.	.	.	19	.	.	.
O=C1CC(c2cccnc2)=NN1c1ccccc1	.	.	.	52	.	.	.
CN1CC=C2C(C#N)=C(N)C(C#N)(C#N)C(c3ccncc3)C2C1 (stereo not drawn)	.	.	.	27	.	.	.
O=c1c2ccccc2[se]n1-c1ccccc1	.	.	.	75	.	.	80
CCN(CCO)c1ccc(N=Cc2c(O)n(C)c(=S)[nH]c2=O)cc1	48	.	.	40	.	.	.
CCN(CC)c1ccc(N=Cc2c(O)n(-c3cc(OC)ccc3OC)c(=O)[nH]c2=O)cc1	.	.	.	18	.	.	.
Cc1ccc(-n2c(O)c(C=NC3CCCCC3N)c(=O)[nH]c2=O)cc1C (stereo not drawn)	.	.	.	.	.	.	/
COC(=O)C1=C(c2cc3ccccc3s2)C[C@@H]2CC[C@H]1N2C(=O)NC1CCCCC1	.	.	.	.	.	.	/
COCCCNC(=O)c1c(NC(=O)c2ccco2)n(Cc2ccccc2)c2nc3ccccc3nc12	.	.	.	.	.	.	/
O=c1cc(C2CCNCC2)[nH][nH]1	.	.	.	37	.	.	.
CC(C)n1c(O)c(C=NCc2cccnc2)c(=O)[nH]c1=S	.	.	.	.	.	.	/
